# PubChem BioAssay (NCATS)
# Unmarked numbers belong to inactive results. Inconclusive results are not listed. Where a call stands in place of a potency, no number is given. Calls of active or inactive are those of the source. Unless noted, calls come from the whole dose curve; as a rule, active = well fitted curve in the direction sought with a large enough effect; inconclusive = small, poorly fitted or top-dose-only effect, or another doubt; inactive = no such curve, though single readings can be large; an effect the other way counts as inactive or inconclusive.
# How the values were obtained:
# [1] = biological target: Mitogen-activated protein kinase 10 (Mus musculus) (UniProt Q61831); test: JNK3 AlphaScreen Assay (AID 530; active = well fitted curve in either direction with a large enough effect, not every such curve was filed as active;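 note: kinase came from lysate of stimulated human HepG2 cells; signal reports phosphorylation of biotinylated GST-cJun 1-79 at Ser73 with 10 µM ATP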)
# In short: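 Kinase buffer: 20 mM Tris-HCl pH 7.6, 10 mM MgCl2, 1 mM DTT, 0.1 mM Na3VO4, 0.01% Tween-20; ATP 10 uM. Substrate biotin-GST-cJun(1-79), enzyme from activated HepG2 lysates. Detection by Ser73 phospho-antibody AlphaScreen.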
# [2] = system: Zika virus NS2B-NS3 protease; test: Primary screen GU AMC qHTS for Zika virus inhibitors (AID 1347154); note: nearly all actives have a fitted effect of over 70% in size
# In short: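 Fluorogenic AMC-substrate cleavage by noncovalent NS2B-NS3 protease complex (25 nM, pH 8.0 Tris buffer with Tween 20) followed for 15 minutes at room temperature (~20% conversion). Percent inhibition from ex340/em450 signal change, fitted by 4-parameter Hill equation.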
# [3] = biological target: Rap guanine nucleotide exchange factor 4 (Homo sapiens) (UniProt Q8WZA2); test: Confirmatory qHTS for antagonist of cAMP-regulated guanine nucleotide exchange factor 4 (EPAC2) (AID 1645885); note: potency is the fitted concentration of half-maximal effect; nearly all actives have a fitted effect of over 25% in size
# [4] = biological target: Cytochrome P450 1A2 (Homo sapiens) (UniProt P05177); test: p450-cyp1a2 (AID 410; calls by dose curve; note: potency is the fitted concentration of half-maximal effect)
# Sequence of Cytochrome P450 1A2 (Homo sapiens) (P05177 whole entry, looked up): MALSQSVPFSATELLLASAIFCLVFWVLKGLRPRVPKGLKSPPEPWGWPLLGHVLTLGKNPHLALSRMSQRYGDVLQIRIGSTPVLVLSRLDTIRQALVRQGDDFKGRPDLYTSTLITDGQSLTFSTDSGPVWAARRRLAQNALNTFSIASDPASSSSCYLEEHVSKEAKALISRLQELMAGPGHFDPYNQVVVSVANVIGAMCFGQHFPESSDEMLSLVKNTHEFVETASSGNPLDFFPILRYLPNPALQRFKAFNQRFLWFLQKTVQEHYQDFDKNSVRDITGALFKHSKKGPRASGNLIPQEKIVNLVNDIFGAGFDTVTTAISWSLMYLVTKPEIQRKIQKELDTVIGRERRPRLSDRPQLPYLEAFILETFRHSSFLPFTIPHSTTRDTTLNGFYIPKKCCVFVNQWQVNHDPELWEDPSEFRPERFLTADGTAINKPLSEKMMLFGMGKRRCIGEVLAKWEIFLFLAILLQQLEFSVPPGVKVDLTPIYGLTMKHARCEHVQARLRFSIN
# In short: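 Read-out is luminescence from luciferin produced by CYP1A2 demethylation of Luciferin-ME (100uM, at Km). Detection reagent stopped the 60 min NADPH-dependent reaction; signals were normalized to 57 uM furafylline.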
# [5] = biological target: Glucocorticoid receptor (Homo sapiens) (UniProt P04150); test: GR-GFP Redistribution (AID 450;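 active = compounds whose dose series gives a full or clear partial fitted curve of increased nuclear translocation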; note: potency is the fitted concentration of half-maximal effect); conditions: U2OS GR-GFP nuclear translocation, laser cytometry, 2 h
# Sequence of Glucocorticoid receptor (Homo sapiens) (P04150 whole entry, looked up, the tested form may be a part): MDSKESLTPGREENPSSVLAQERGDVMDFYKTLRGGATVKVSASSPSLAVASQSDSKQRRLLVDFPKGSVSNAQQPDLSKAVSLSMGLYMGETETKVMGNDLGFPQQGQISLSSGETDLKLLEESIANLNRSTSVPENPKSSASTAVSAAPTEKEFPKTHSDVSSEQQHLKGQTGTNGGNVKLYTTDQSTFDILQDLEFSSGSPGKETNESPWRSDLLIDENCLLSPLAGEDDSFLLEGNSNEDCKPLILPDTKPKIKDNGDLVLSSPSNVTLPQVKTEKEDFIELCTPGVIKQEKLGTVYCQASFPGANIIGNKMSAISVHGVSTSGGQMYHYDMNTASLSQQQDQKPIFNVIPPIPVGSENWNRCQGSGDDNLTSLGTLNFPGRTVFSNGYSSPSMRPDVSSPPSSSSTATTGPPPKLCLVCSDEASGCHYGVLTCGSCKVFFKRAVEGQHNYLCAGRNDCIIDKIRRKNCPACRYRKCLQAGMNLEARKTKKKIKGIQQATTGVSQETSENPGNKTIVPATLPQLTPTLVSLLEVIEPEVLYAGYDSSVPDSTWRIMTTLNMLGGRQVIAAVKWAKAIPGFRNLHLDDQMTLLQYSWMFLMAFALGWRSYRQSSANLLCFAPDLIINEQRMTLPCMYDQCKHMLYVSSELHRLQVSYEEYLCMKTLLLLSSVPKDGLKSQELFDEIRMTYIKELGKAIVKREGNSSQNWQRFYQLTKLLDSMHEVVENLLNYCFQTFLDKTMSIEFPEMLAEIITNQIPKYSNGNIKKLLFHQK
# [6] = biological target: 3',5'-cyclic-AMP phosphodiesterase 4B (Homo sapiens) (UniProt Q07343); test: qHTS Assay for Inhibitors of PDE-IV (AID 607; active = well fitted activation curve with a large enough effect in the main read-out, with a control signal flat, not every such curve was filed as active)
# Sequence of 3',5'-cyclic-AMP phosphodiesterase 4B (Homo sapiens) (Q07343 whole entry, looked up): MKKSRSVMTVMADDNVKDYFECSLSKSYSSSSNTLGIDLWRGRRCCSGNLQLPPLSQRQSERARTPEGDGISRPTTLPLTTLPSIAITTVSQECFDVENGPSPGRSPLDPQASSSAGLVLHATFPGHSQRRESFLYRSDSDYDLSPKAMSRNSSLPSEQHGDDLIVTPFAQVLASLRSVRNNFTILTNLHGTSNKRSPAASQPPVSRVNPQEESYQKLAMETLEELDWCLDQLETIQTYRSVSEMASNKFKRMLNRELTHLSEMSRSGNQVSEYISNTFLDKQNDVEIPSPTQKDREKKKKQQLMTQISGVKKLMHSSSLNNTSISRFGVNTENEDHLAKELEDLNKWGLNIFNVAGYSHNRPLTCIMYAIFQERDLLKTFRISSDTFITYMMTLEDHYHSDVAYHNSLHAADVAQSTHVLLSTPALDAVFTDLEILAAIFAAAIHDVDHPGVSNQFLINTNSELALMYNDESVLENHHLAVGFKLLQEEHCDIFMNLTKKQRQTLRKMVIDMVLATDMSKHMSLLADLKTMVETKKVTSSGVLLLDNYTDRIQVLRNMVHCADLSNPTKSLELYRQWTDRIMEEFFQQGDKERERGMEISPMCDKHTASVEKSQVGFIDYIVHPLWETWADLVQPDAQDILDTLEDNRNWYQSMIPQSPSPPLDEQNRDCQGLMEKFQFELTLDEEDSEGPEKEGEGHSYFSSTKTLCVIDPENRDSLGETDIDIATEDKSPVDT
# In short: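 ACTOne HEK293 cells carry a modified cAMP-gated CNG channel and express endogenous PDE4; plated 1000 cells/well, compounds up to 22.9 uM final. Membrane-potential dye fluorescence (ex 535/em 590) was read; parental cells received 10 uM forskolin + 100 uM RO 20-1724.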
# [7] = biological target: Cytochrome P450 3A4 (Homo sapiens) (UniProt P08684); test: qHTS Assay for Inhibitors and Substrates of Cytochrome P450 3A4 (AID 884); note: potency is the fitted concentration of half-maximal effect; nearly all actives have a fitted effect of over 50% in size
# Sequence of Cytochrome P450 3A4 (Homo sapiens) (P08684 whole entry, looked up): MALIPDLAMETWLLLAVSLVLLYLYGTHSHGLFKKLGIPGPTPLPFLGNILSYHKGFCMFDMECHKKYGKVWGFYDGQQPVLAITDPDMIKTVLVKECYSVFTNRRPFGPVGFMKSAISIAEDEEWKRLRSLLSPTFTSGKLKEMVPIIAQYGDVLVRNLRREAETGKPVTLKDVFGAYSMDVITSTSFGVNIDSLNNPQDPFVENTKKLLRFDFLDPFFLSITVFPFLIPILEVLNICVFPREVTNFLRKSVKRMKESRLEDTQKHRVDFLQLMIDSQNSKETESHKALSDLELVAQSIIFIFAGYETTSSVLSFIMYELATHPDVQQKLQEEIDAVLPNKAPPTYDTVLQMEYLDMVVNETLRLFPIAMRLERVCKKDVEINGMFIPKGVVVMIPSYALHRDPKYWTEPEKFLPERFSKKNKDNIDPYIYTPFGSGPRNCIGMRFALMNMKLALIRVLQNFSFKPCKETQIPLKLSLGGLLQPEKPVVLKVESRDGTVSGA
# In short: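 Luminescent readout of luciferin produced by CYP3A4 (20 nM) dealkylation of Luciferin-PPXE, 25 uM (its KM). NADPH-driven reaction ran 60 min at RT after 10 min compound preincubation; data scaled to 57 uM ketoconazole as 100% inhibition.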
# [8] = biological target: Cytochrome P450 3A4 (Homo sapiens) (UniProt P08684); test: qHTS Assay for Activators of Cytochrome P450 3A4 (AID 885); note: nearly all actives have a fitted effect of over 65% in size
# In short: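 CYP3A4 activity: Luciferin-PPXE O-dealkylation, 25uM substrate, 200mM KPO4, RT throughout. Read-out is luciferase luminescence; higher values reflect activation.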
# [9] = biological target: Ubiquitin carboxyl-terminal hydrolase 1 (Homo sapiens) (UniProt O94782); test: Inhibitors of USP1/UAF1: Pilot qHTS (AID 504865);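 note: rhodamine fluorescence freed from ubiquitin-rhodamine substrate followed over time; top concentration of the series differs between compounds; nearly all actives have a fitted effect of over 35% in size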
# Sequence of Ubiquitin carboxyl-terminal hydrolase 1 (Homo sapiens) (O94782 whole entry, looked up): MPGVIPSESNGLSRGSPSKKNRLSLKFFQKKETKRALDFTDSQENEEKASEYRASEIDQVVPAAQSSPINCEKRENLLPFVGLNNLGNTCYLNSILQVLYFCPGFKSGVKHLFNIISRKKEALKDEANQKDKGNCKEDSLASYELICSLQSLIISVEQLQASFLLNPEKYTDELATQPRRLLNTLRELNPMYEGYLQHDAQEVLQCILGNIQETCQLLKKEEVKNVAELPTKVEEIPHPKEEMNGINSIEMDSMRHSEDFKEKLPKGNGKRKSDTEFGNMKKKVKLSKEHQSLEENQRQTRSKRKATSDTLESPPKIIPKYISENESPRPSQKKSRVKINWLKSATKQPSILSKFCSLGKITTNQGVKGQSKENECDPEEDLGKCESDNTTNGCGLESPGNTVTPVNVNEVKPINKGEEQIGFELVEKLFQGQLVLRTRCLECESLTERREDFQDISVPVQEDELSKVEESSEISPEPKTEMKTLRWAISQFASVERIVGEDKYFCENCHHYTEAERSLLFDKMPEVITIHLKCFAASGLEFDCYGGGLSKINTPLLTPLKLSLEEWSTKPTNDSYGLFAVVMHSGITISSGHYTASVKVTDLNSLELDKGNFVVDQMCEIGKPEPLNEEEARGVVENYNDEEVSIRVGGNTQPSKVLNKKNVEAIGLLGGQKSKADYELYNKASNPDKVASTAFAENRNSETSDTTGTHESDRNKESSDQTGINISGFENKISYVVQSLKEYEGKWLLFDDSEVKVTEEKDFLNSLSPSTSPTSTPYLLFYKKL
# In short: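 USP1/UAF1 complex at 1 nM preincubated 15 min at room temperature with compound, then Ub-Rho substrate added at 150 nM final. Fluorescence (480/540 nm) read kinetically in 50 mM HEPES pH 7.8, 0.5 mM EDTA, 1 mM TCEP, 0.1 mg/ml BSA, 0.01% Tween-20.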
# [10] = biological target: DNA dC->dU-editing enzyme APOBEC-3G (Homo sapiens) (UniProt Q9HC16); test: qHTS for inhibitors of Vif-A3G interactions: Validation (AID 588379)
# Sequence of DNA dC->dU-editing enzyme APOBEC-3G (Homo sapiens) (Q9HC16 whole entry, looked up): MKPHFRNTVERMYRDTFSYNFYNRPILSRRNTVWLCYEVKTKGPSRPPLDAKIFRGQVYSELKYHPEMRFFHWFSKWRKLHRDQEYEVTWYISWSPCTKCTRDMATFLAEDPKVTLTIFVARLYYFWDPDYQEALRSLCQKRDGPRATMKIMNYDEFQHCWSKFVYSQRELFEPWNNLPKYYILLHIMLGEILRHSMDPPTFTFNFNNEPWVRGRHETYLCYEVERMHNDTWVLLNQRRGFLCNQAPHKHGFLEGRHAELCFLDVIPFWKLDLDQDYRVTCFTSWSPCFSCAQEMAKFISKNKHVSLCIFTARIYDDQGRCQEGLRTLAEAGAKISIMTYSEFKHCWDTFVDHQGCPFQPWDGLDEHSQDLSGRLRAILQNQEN
# In short: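 Yellow fluorescence (Ex 488, Em 500-530) of Vif-coexpressing HeLa A3G-eYFP cells, scanned by Acumen cytometer, reports blocked A3G degradation. Cells plated at 700/well overnight at 37 deg C before compound addition, then a further overnight compound incubation at 37 deg C.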
# [11] = biological target: Glucocorticoid receptor (Homo sapiens) (UniProt P04150); test: GR-EFC Redistribution (AID 451; calls by dose curve; note: potency is the fitted concentration of half-maximal effect); conditions: CHO-K1 GR-EFC translocation, beta-gal luminescence, 2 h
# In short: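 Translocation of GR-ED fusion to nuclear EA restores b-gal, read by luminescence after 1 h room-temperature detection. Engineered CHO-K1 biosensor cells, 1,000/well, exposed 2 h at 37 C to titrations up to 46 uM final.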
# [12] = AP1 Signaling Pathway (AID 357; active = well fitted curve in either direction with a large enough effect, not every such curve was filed as active;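 note: ME-180 reporter cells stimulated with EGF at its EC50 level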); conditions: ME-180 (cervical carcinoma) AP-1-bla reporter, EGF-induced, beta-lactamase ratio, 5 h; at 38 µM (top of the series)
# In short: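 In this screen, ME-180 cells in Opti-MEM with 0.5% dialyzed FBS received EC50 EGF and compound titrations for 5 h. AP-1 reporter beta-lactamase was detected via CCF4 ratio, giving AC50 for positive and negative modulators.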
# [13] = NFAT Signaling Pathway (AID 444; active = well fitted curve in either direction with a large enough effect, not every such curve was filed as active;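 note: carbachol stimulus at about its EC50 of 1 µM final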); conditions: Jurkat NFAT-bla M1, carbachol, beta-lactamase ratio, 5 h; at 38 µM (top of the series)
# In short: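 Read-out: CCF4 FRET ratio (460 nm/530 nm) after 1 h RT dye loading, used for %activity and AC50 from titration series. Cells: Jurkat NFAT-β-lactamase/M1 line, treated with compound plus 1 uM carbachol for 5 h, 37 °C.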
# [14] = biological target: Guanine nucleotide-binding protein G(i) subunit alpha-1 (Homo sapiens) (UniProt P63096); test: qHTS Assay for Inhibitors of RGS12 GoLoco Motif Activity (Green Fluorophore) (AID 879);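 note: negative values mean loss of peptide binding seen as reduced polarization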
# In short: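 A drop in FITC polarization marked displacement of the FITC-tagged RGS12 GoLoco peptide (10 nM) from Gαi1 (50 nM). Compounds were incubated 10 min at room temperature in Tris pH 7.5 buffer containing 150 mM NaCl, 0.1 mM GDP and 0.05% NP40; unlabeled peptide titration served as control.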
# [15] = Confirmation and Secondary Assay for Modulators of Hemoglobin Beta Chain Splicing at IVS2 654 locus (AID 910);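 note: HeLa cells stably carrying EGFP split by mutant beta-globin IVS2-654 intron; per-well total GFP intensity by laser scanning cytometry after 2-day treatment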
# In short: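 Readout: per-well total peak green fluorescence (488 nm ex, 500–520 nm em) from objects 5–250 µm, reflecting correct splicing of an EGFP-654 reporter. Compounds were applied for 2 days at 37 °C to overnight-plated HeLa EGFP-654 cells; controls were DMSO and 500 nM IVS2-654 PNA.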
# [16] = Confirmation and Secondary Assay for Modulators of Hemoglobin Beta Chain Splicing at IVS2 705 locus (AID 930);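 note: HeLa cells stably expressing the EGFP-705 splicing reporter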
# In short: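 HeLa cells stably carrying EGFP interrupted by mutant beta-globin IVS2-705 intron (CMV-driven) were seeded at 500 cells/well, treated next day with compound for 2 days at 37C; corrected splicing restores EGFP, read as total peak GFP intensity per well.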
# [17] = biological target: Muscarinic acetylcholine receptor M1 (Rattus norvegicus) (UniProt P08482); test: qHTS Assay for Antagonists of Acetylcholine Muscarinic M1 Receptor: Measurement of IP-One Response (AID 944); note: nearly all actives have a fitted effect of over 75% in size
# In short: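 Antagonism was measured as loss of carbachol-driven (EC80) IP1 accumulation in CHO cells carrying rat M1, using a homogeneous IP-One TR-FRET kit read at 620 and 665 nm.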
# [18] = biological target: Pyruvate kinase (Leishmania mexicana) (UniProt Q27686); test: qHTS Validation Assay for Inhibitors of Leishmania Mexicana Pyruvate Kinase (AID 945)
# In short: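 LmPYK E451W 0.2 nM; 0.5 mM PEP, 0.1 mM ADP, 7 mM MgCl2, 50 mM KCl, imidazole pH 7.2, 0.01% Tween 20, 0.05% BSA; 1 h RT; PKLight luminescence; DMSO-normalized.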
# [19] = biological target: Alpha-galactosidase A (Homo sapiens) (UniProt P06280); test: Counterscreen for Glucocerebrosidase Inhibitors: qHTS Assay for Human alpha-Galactosidase at pH 4.5 (AID 992)
# In short: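 Citrate buffer pH 4.5, Tween-20 0.005%. Enzyme 2 nM, substrate 80 uM, 20 min RT. Stop pH 10. Fluorescence Ex 365/Em 440. AC50 by Hill fit.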
# [20] = biological target: alpha-glucosidase (Oryza sativa, rice) (UniProt Q653V4); test: Counterscreen for Glucocerebrosidase Inhibitors: qHTS Assay for Rice alpha-Glucosidase at pH 5.0 (AID 997)
# In short: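 Endpoint fluorogenic assay at pH 5.0: compounds (0.7 nM to 77 uM) titrated against 4 nM rice enzyme and 400 uM 4-MU-alpha-glucoside for 20 min at room temperature; NaOH/glycine stop, read ex 365/em 440 nm, Hill-fitted AC50.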
# [21] = biological target: Rap guanine nucleotide exchange factor 3 (Homo sapiens) (UniProt O95398); test: Confirmatory qHTS for agonist of cAMP-regulated guanine nucleotide exchange factor 3 (EPAC1) (AID 1645881);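 note: EPAC1 catalysed release of BODIPY-GDP from Rap1B seen as fluorescence loss; nearly all actives have a fitted effect of over 75% in size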
# [22] = biological target: Rap guanine nucleotide exchange factor 4 (Homo sapiens) (UniProt Q8WZA2); test: Confirmatory qHTS for agonist of cAMP-regulated guanine nucleotide exchange factor 4 (EPAC2) (AID 1645884);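 note: nucleotide exchange releases bodipy-GDP from Rap1 and this lowers its fluorescence; nearly all actives have a fitted effect of over 65% in size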
# [23] = biological target: Cytochrome P450 2D6 (Homo sapiens) (UniProt P10635); test: qHTS Assay for Inhibitors and Substrates of Cytochrome P450 2D6 (AID 891); note: potency is the fitted concentration of half-maximal effect; nearly all actives have a fitted effect of over 60% in size
# Sequence of Cytochrome P450 2D6 (Homo sapiens) (P10635 whole entry, looked up): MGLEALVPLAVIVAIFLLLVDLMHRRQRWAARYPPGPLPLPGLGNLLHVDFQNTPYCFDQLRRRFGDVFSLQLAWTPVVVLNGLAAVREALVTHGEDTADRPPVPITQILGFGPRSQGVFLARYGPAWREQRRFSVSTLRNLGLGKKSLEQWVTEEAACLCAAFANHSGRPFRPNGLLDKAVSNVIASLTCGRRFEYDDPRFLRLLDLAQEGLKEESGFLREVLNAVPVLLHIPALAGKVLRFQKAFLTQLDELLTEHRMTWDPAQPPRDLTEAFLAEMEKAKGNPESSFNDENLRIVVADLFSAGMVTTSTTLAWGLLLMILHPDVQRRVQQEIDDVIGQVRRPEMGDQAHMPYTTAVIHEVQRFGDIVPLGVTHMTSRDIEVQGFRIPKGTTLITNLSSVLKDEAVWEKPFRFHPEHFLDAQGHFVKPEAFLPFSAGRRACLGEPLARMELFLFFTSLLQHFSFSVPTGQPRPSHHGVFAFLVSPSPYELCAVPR
# In short: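 Luminescent read-out of luciferin formed by 5 nM human CYP2D6 demethylating 30 uM Luciferin-ME EGE (Km level) over 60 min at room temperature after NADPH regeneration addition. Data normalized to full inhibition by 1.43 uM quinidine.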
# [24] = biological target: Cytochrome P450 2C9 (Homo sapiens) (UniProt P11712); test: qHTS Assay for Inhibitors and Substrates of Cytochrome P450 2C9 (AID 883); note: potency is the fitted concentration of half-maximal effect; nearly all actives have a fitted effect of over 60% in size
# Sequence of Cytochrome P450 2C9 (Homo sapiens) (P11712 whole entry, looked up): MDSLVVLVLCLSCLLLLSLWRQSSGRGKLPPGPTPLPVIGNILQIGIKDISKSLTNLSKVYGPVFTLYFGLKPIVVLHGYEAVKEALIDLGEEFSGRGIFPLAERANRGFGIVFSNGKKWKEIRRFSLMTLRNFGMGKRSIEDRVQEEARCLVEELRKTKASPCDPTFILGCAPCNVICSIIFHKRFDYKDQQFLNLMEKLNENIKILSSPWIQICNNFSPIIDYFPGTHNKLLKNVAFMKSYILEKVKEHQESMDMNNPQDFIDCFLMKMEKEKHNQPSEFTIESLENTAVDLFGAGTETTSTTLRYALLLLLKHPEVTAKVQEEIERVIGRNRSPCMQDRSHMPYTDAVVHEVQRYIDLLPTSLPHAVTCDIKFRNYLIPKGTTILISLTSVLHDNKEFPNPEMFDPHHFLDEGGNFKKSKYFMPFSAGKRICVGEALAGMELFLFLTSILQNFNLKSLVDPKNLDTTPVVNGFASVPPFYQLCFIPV
# In short: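 Turnover of Luciferin-H (100uM, KM) by 10nM human CYP2C9 was measured over 60 min at 37C with NADPH regeneration; inhibitors and some substrates reduce luminescence. Data normalized to sulphaphenazole 57uM.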
# [25] = biological target: Cytochrome P450 2C19 (Homo sapiens) (UniProt P33261); test: qHTS Assay for Inhibitors and Substrates of Cytochrome P450 2C19 (AID 899); note: potency is the fitted concentration of half-maximal effect; nearly all actives have a fitted effect of over 60% in size
# In short: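 Reactions contain 5nM enzyme, 10uM Luciferin-H EGE (KM) and 50mM KPO4; compound preincubates 10 min at 37C, NADPH regeneration starts turnover for 60 min. Luminescence after detection reagent gives activity.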
# [26] = biological target: Cytochrome P450 2D6 (Homo sapiens) (UniProt P10635); test: Cytochrome P450 family 2 subfamily D member 6 (CYP2D6) small molecule antagonists: luciferase biochemical (cell-free) qHTS assay (AID 1645840; active = well fitted curve in the direction sought with a large enough effect in the repeat runs; an effect the other way counts as inactive or inconclusive; note: nearly all actives have a fitted effect of over 55% in size)
# In short: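 P450-Glo CYP2D6 system: proluciferin substrate converted by enzyme to luciferin, read by luminescence proportional to activity. Enzyme-substrate mix with compound 10 min at room temperature, then NADPH regeneration 1 h before detection reagent.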
# [27] = biological target: Cytochrome P450 2C9 (Homo sapiens) (UniProt P11712); test: Cytochrome P450 family 2 subfamily C member 9 (CYP2C9) small molecule antagonists: luciferase biochemical (cell-free) qHTS assay (AID 1645842; active = well fitted curve in the direction sought with a large enough effect in the repeat runs; an effect the other way counts as inactive or inconclusive; note: nearly all actives have a fitted effect of over 55% in size)
# In short: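 P450-Glo CYP2C9 system: proluciferin substrate with enzyme in mix containing 0.4% BSA, 10 min at room temperature, then NADPH regeneration solution added and incubated 1 h at 37C. Detection reagent stopped reaction; luminescence read after 20 min as RLU.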
smiles,measurement,setting,value
C/C=C\C[C@@H](C)[C@@H](O)[C@H]1C(=O)N[C@@H](CC)C(=O)N(C)CC(=O)N(C)[C@@H](CC(C)C)C(=O)N[C@@H](C(C)C)C(=O)N(C)[C@@H](CC(C)C)C(=O)N[C@@H](C)C(=O)N[C@H](C)C(=O)N(C)[C@@H](CC(C)C)C(=O)N(C)[C@@H](CC(C)C)C(=O)N(C)[C@@H](C(C)C)C(=O)N1C,Potency,[1],inactive
same,Potency,[2],inactive
same,Potency,[3],24.8 µM (active)
CCC(C)(C)N=C(NC#N)Nc1cccnc1,Potency,[4],12.6 µM (active)
same,Potency,[5],> 46 µM
same,Potency,[1],inactive
same,Potency,[6],inactive
same,Potency,[7],5.01 µM (active)
same,Potency,[8],inactive
same,Potency,[9],inactive
same,Potency,[10],inactive
same,Potency,[2],inactive
c1ccc2nc(C3=NCCN3)cnc2c1,Potency,[4],0.398 µM (active)
same,Potency,[5],> 46 µM
same,Potency,[11],> 46 µM
same,Potency,[1],inactive
same,Potency,[9],inactive
same,Potency,[10],inactive
same,Potency,[2],inactive
COCCOC(=O)C1=C(C)NC(C)=C(C(=O)OC(C)C)[C@@H]1c1cccc([N+](=O)[O-])c1,"activity change, negative = inhibition",[12],-20.1%
same,"activity change, negative = inhibition",[13],-10.3%
same,Potency,[5],> 46 µM
same,Potency,[11],> 46 µM
same,Potency,[6],inactive
same,outcome,[14],inactive
same,outcome,[15],inactive
same,outcome,[16],inactive
same,Potency,[17],inactive
same,Potency,[18],inactive
same,outcome,[19],inactive
same,outcome,[20],inactive
same,Potency,[10],inactive
same,Potency,[2],inactive
same,outcome,[21],inactive
same,outcome,[22],inactive
Cc1ccc(S(=O)(=O)NCc2ccccc2)cc1,Potency,[4],0.501 µM (active)
same,Potency,[5],> 46 µM
same,Potency,[11],> 46 µM
same,Potency,[6],inactive
same,Potency,[8],inactive
same,Potency,[10],inactive
same,Potency,[2],inactive
O=C(NCCCN1CCCCCC1)[C@@H](c1ccccc1)C1CCCCC1,Potency,[4],31.6 µM (active)
same,Potency,[5],> 46 µM
same,Potency,[11],> 46 µM
same,Potency,[7],3.98 µM (active)
same,Potency,[8],inactive
same,Potency,[23],0.631 µM (active)
same,Potency,[9],inactive
same,Potency,[10],inactive
same,Potency,[2],inactive
N[C@H](C(=O)O)[C@H](OCc1ccccc1)C(=O)O,Potency,[4],31.6 µM (active)
same,Potency,[5],> 46 µM
same,Potency,[11],> 46 µM
same,Potency,[1],inactive
same,Potency,[6],inactive
same,Potency,[23],7.94 µM (active)
same,Potency,[9],inactive
same,Potency,[10],inactive
same,Potency,[2],inactive
CCCCCCCCC(=O)NCc1cc(OC)c(O)cc1I,Potency,[4],12.6 µM (active)
same,Potency,[11],> 46 µM
same,Potency,[1],inactive
same,Potency,[7],3.16 µM (active)
same,Potency,[8],inactive
same,Potency,[23],7.94 µM (active)
same,Potency,[10],inactive
same,Potency,[2],inactive
CN(CC[C@@H](Oc1ccc(-c2ccccc2)cc1)c1ccc(F)cc1)CC(=O)O,Potency,[4],inactive
same,Potency,[5],> 46 µM
same,Potency,[11],> 46 µM
same,Potency,[1],inactive
same,Potency,[24],2.51 µM (active)
same,Potency,[25],6.31 µM (active)
same,Potency,[10],inactive
same,Potency,[2],inactive
same,Potency,[26],inactive
same,Potency,[27],inactive
